NOMO-1 viab – STK33 inhibitor candidate reducing NOMO-1 cell viability; NOMO-1 AML viability, CellTiter-Glo luminescence, 72 h; AID 2330; inhibition, % (no concentration beside the values); 37,000 tested, 7.5% active; in the data active means inhibition above about 80%; inconclusive means no clear call, values can overlap the other calls
Shh pathway inh – Sonic Hedgehog pathway inhibition | 22,000 tested, 2.1% active | inhibition, % (no concentration beside the values) | Shh-LIGHT2 Gli-luciferase reporter, 30 h;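 active means mean inhibition across valid replicates above about 65%, limit read from the data; inconclusive means mean under the limit, yet half or more replicates past it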;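 further: pathway switched on by Shh-conditioned medium diluted 1 in 25 in low serum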
PD-1 reverse act – activators reversing PD-1 mediated T-cell inhibition; primary human CD4 T cells, PD-L1 beads, CellTiter-Glo 96 h; activation, % (test concentration not listed); 29,000 tested, under 10 active; AID 2316; call rule not given here;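 further: 0% = median vehicle wells and 100% = positive control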
* = called active by the depositor; ? = inconclusive; · = not tested or not shown. The list is not random: actives were taken first. Their share in the collection is about 7.7%.

SMILES | NOMO-1 viab | Shh pathway inh | PD-1 reverse act
Cc1c(C)c(C)c(S(=O)(=O)N2CCCC2)c(C)c1C | 63 | 49 | -2
CCCN1C(=O)C(O)(CC(=O)c2ccc(OC)c([N+](=O)[O-])c2)c2cc(Br)ccc21 (configuration not stated) | 113* | · | -12
COc1ccc(NC(=O)Nc2ccc3c(c2)CC(=O)N([C@H](C)CO)C[C@H](C)[C@H](CN(C)S(=O)(=O)c2ccc(Cl)cc2)O3)cc1 | 122* | -73 | ·
COc1ccc2c(c1)c(/C=C/c1nc3ccc(I)cc3c(=O)n1CCCO)c(C)n2C | -6 | · | 0
C[C@@H]1CN([C@@H](C)CO)C(=O)c2cc(NC(=O)Nc3cccc4ccccc34)ccc2O[C@H]1CN(C)Cc1ccccc1 | 3 | 23 | 0
C[C@@H]1CN([C@@H](C)CO)C(=O)Cc2cc(NS(=O)(=O)c3ccccc3)ccc2O[C@@H]1CN(C)Cc1ccc(Oc2ccccc2)cc1 | 63 | 12 | ·
Cc1noc(C)c1S(=O)(=O)Nc1ccc2c(c1)C(=O)N([C@@H](C)CO)C[C@H](C)[C@@H](CN(C)Cc1ccc(Oc3ccccc3)cc1)O2 | 26 | 16 | -3
O=C(NCCCN1CCOCC1)c1cnn2c(C(F)(F)F)cc(-c3ccccc3)nc12 | 15 | · | ·
COc1cccc(C=C2C(=O)c3ccccc3C2=O)c1OC(C)C | 104* | 6 | -4
C[C@@H]1CN([C@H](C)CO)C(=O)c2cccc(NC(=O)c3nc4ccccc4s3)c2O[C@@H]1CN(C)Cc1ccc(Cl)c(Cl)c1 | 32 | -11 | -2
C[C@H]1CN([C@@H](C)CO)C(=O)c2cccc(NC(=O)Nc3ccc(C(F)(F)F)cc3)c2O[C@H]1CN(C)Cc1ccc(C(F)(F)F)cc1 | 114* | -37 | -6
O=C(CSc1ccc(Cl)cc1)Nc1cscc1S(=O)(=O)c1ccc(Cl)cc1 | 23 | · | -1
C[C@H](CO)N1C[C@H](C)[C@H](CN(C)S(=O)(=O)c2ccc(Cl)cc2)Oc2c(NC(=O)CCCCCC(=O)Nc3ccccc3N)cccc2C1=O | 119* | · | 0
O=C(O)C1C2CCC(C2)C1C(=O)c1ccccc1 (configuration not stated) | 1 | -23 | 2
Cc1ccc(S(=O)(=O)Nc2ccc3c(c2)C(=O)N([C@H](C)CO)C[C@@H](C)[C@H](CN(C)Cc2ccc(-c4ccccc4)cc2)O3)cc1 | 111* | -17 | -2
Cn1c(SCC(N)=O)nnc1-c1ccc(C(C)(C)C)cc1 | 7 | · | -2
COc1ccc(S(=O)(=O)Nc2ccc3c(c2)C(=O)N([C@@H](C)CO)C[C@@H](C)[C@@H](CN(C)Cc2ccc(C(=O)Nc4ccccc4N)cc2)O3)cc1 | 110* | · | 0
O=C(C1c2ccccc2Oc2ccccc21)N1CCCc2ccccc21 | 51 | 46 | 1
c1ccc(Cc2ccc[n+](Cc3ccccn3)c2)cc1 | 14 | · | 2
C=C(C)[C@@H]1CC[C@]2(C(=O)O)CC[C@]3(C)[C@H](CC[C@@H]4[C@@]5(C)CC[C@H](O)C(C)(C)[C@@H]5CC[C@]43C)[C@@H]12 | 105* | -3 | ·
COc1ccc(NC(=O)Nc2cccc3c2O[C@@H](CN(C)Cc2ccc(Cl)c(Cl)c2)[C@@H](C)CN([C@H](C)CO)C3=O)cc1 | 97* | -58 | -3
COC(=O)COc1cc(Cl)c(C2NC(=S)NC(c3ccccc3)=C2C(C)=O)cc1OC (configuration not stated) | 117* | · | ·
CC1(C)CC[C@]2(C(=O)O)CC[C@]3(C)C(=CCC4[C@@]5(C)CC[C@H](O[C@@H]6O[C@H](CO)[C@@H](O)[C@H](O)[C@H]6O)[C@@](C)(CO)C5CC[C@]43C)[C@@H]2C1 (some centres not stated) | · | 88* | ·
COC(=O)c1cc(OC)c(OC)cc1NC(=O)COc1ccc(Cl)cc1Br | 56 | · | -7
O=C(Cc1ccccc1)c1ccccc1C(=O)NCc1cccs1 | 26 | -17 | -5
SMILES | NOMO-1 viab | Shh pathway inh | PD-1 reverse act
COc1cc(C2NC(=S)NC(c3ccccc3)=C2C(=O)c2ccccc2)cc(I)c1OCCO (configuration not stated) | 26 | · | -4
Cc1ccc(C)c(NC(=O)c2ccc(OCC(=O)Nc3cc(C(F)(F)F)ccc3Cl)cc2)c1 | ? | · | -3
CCOc1ccccc1NC(=O)CN1C(=O)c2cccc3cccc1c23 | 33 | · | 0
COc1cccc(-c2cc(C#N)c(NC(=O)c3cccc([N+](=O)[O-])c3)o2)c1 | -2 | · | 1
C[C@H]1CN([C@@H](C)CO)C(=O)c2cccc(NC(=O)Nc3ccc4c(c3)OCO4)c2O[C@@H]1CN(C)Cc1ccc(Cl)c(Cl)c1 | 91* | -13 | ·
Cc1ccc(S(=O)(=O)Nc2ccc3c(c2)C(=O)N([C@H](C)CO)C[C@H](C)[C@H](CN(C)Cc2ccc(C(=O)Nc4ccccc4N)cc2)O3)cc1 | ? | · | 0
Nc1ncnc(NCc2cccnc2)c1[N+](=O)[O-] | 4 | · | 0
COc1ccc(CN(C)C[C@H]2OCCCC[C@@H](C)Oc3ccc(NC(=O)CCCCCC(=O)Nc4ccccc4N)cc3C(=O)N([C@H](C)CO)C[C@@H]2C)cc1 | 29 | · | -1
C[C@H](CO)N1C[C@H](C)[C@@H](CN(C)Cc2ccc(Cl)c(Cl)c2)Oc2c(NC(=O)Nc3ccc(C(F)(F)F)cc3)cccc2C1=O | 109* | -35 | -4
COc1ccc(NC(=O)COc2ccc(CO)cc2OC)cc1 | 19 | · | ·
COc1ccc2nc(Nc3nc(C)c(CCC(C)C)c(=O)[nH]3)nc(C)c2c1 | 66 | · | -2
Cc1cc(N(CC(=O)Nc2ccc(Cl)cc2C)S(C)(=O)=O)ccc1Br | 87* | · | 1
Clc1ccc(CSc2nnc(-c3cccs3)n2Cc2ccco2)c(Cl)c1 | 18 | · | ·
CC1CCC/C=C/C(=O)c2c(O)cc(O)cc2CC(=O)O1 (configuration not stated) | 108* | 7 | -14
CCOc1ccc(S(=O)(=O)NCc2ccccc2)cc1-c1nc2c(C(C)(C)C)nn(C)c2c(=O)[nH]1 | 127* | 79* | -2
c1ccc(CSc2nccc(-c3ccc4c(c3)CCO4)n2)cc1 | 39 | -12 | -1
C[C@@H]1CCCCO[C@@H](CN(C)Cc2ccc(C(=O)Nc3ccccc3N)cc2)[C@@H](C)CN([C@H](C)CO)C(=O)c2cc(NS(=O)(=O)c3cccs3)ccc2O1 | 139* | · | 0
O=C(NCc1cccnc1)c1ccc(Cl)c(S(=O)(=O)N2CCOCC2)c1 | 13 | · | 1
COC(=O)c1ccccc1NC(=O)CSc1nc(-c2ccccc2)cc(=O)[nH]1 | -3 | · | 1
C[C@H]1CN([C@@H](C)CO)C(=O)c2cc(NC(=O)Nc3ccc(C(F)(F)F)cc3)ccc2O[C@@H]1CN(C)Cc1ccc(C(=O)O)cc1 | -23 | · | 1
C[C@]12CC[C@@H]3c4ccc(O)cc4CC[C@H]3[C@@H]1CC[C@@H]2O | 87* | 91* | ·
COc1ccc(-c2cc(C(F)(F)F)n3nc(C(=O)NCCN4CCOCC4)c(Br)c3n2)cc1 | -2 | · | ·
C[C@H]1CN([C@@H](C)CO)C(=O)c2cccc(NC(=O)Nc3ccc(C(F)(F)F)cc3)c2O[C@H]1CN(C)C(=O)Nc1ccc2c(c1)OCO2 | 92* | -49 | ·
COc1ccc(S(=O)(=O)n2nc(C)cc2C)cc1N(C)S(=O)(=O)c1ccccc1 | -24 | · | -1
COc1ccc(NC(=O)NCc2ccc(C(=O)O)cc2)c(OC)c1 | 8 | · | 3
CCc1ccc2oc(-c3cccc(NC(=O)COc4ccccc4)c3)nc2c1 | 16 | · | 2
Cc1c(Cl)cccc1NC(=O)CSc1nnc(-c2cccs2)n1C | -20 | · | -1
CC(C)(C)c1ccc(S(=O)(=O)N2CCN(c3ccc([N+](=O)[O-])c(NCc4cccnc4)c3)CC2)cc1 | 8 | · | -4
C[C@@H]1CN([C@H](C)CO)C(=O)c2cc(NC(=O)Nc3cccc4ccccc34)ccc2O[C@@H]1CN(C)Cc1ccc(Cl)c(Cl)c1 | 101* | 3 | -5
CC(CCC(=O)Nc1ccccc1)C(=O)O (configuration not stated) | -13 | · | 2
